Measured values as given in the supplement of paper PMC13380429.
A number with no mark means an inactive call.

Tested on: Vero E6 infected with SARS-CoV-2
Assay: inhibition of SARS-CoV-2 cytopathic effect; higher = more antiviral protection, active = above 15
Conditions: 48 h

Compound | inhibition of SARS-CoV-2 cytopathic effect (1 nM) | inhibition of SARS-CoV-2 cytopathic effect (8.33 nM) | inhibition of SARS-CoV-2 cytopathic effect (100 nM) | inhibition of SARS-CoV-2 cytopathic effect (833.33 nM) | inhibition of SARS-CoV-2 cytopathic effect (10000 nM)
c1ccc2nc(N3CCNCC3)ccc2c1 [quipazine] | 2.16% | -1.97% | -0.43% | 1.22% | -2.16%
Cc1c[nH]c(=O)n(CCCN2CCN(c3ccccc3OCC(F)(F)F)CC2)c1=O | -2.56% | 0.88% | -3.18% | -1.23% | -1.99%
Cc1cc(-c2ccc(CC(=O)Nc3ccc(-c4cccnc4)cc3)cc2)ccn1 | -2.73% | -2.58% | -2.93% | 4.57% | 7.2%
NC(=O)Cc1cccc(C(=O)c2ccccc2)c1N [nepafenac] | -0.09% | 1.07% | -0.56% | -1.36% | -2.65%
Cc1ccccc1C(=O)Nc1ccc(C(=O)N2CCCC(N(C)C)c3ccccc32)cc1 (stereo not given) [mozavaptan] | 0.68% | 1.45% | 3.31% | -0.56% | -5.53%
CC(=O)Nc1ccc(OC[C@](C)(O)C(=O)Nc2ccc([N+](=O)[O-])c(C(F)(F)F)c2)cc1 [andarine] | -0.84% | -0.36% | -2.49% | -1.89% | -1.92%
C[C@@H](N)[C@@H](O)c1ccccc1 [1S,2R-phenylpropanolamine] | -1.52% | -0.06% | -0.95% | -0.75% | 0.8%
CCN(CC)CCOc1ccc2c(c1)C(=O)c1cc(OCCN(CC)CC)ccc1-2 [tilorone] | -0.99% | 0.89% | 1.34% | 0.62% | 24.9% (active)
CN(C)Cc1cccc(N=C(c2ccccc2)c2c(O)[nH]c3cc(C(=O)N(C)C)ccc23)c1 | 1.09% | 1.08% | 1.9% | -0.95% | -4.44%
Cc1ccc(NC(=O)c2cccc(N(C)C)c2)cc1NC(=O)c1ccc(O)cc1 | -3.41% | -1.26% | 6.65% | 1.14% | 6.69%
C[C@H](N)Cn1ccc2cc(F)c(Cl)cc21 | 1.25% | 4.09% | 1.91% | -2.16% | -0.64%
CCc1cccc(CC)c1NC(=O)CN(CC(=O)O)CC(=O)O [etifenin] | -0.66% | 1.39% | 0.25% | 0.46% | 3.26%
CN(C/C=C/C#CC(C)(C)C)Cc1cccc2ccccc12 [terbinafine] | 5.77% | 2.3% | 8.59% | 6.27% | 8.15%
Nc1nc(OCc2cc(Br)cs2)c2[nH]cnc2n1 [lomeguatrib] | -1% | 0% | 0.04% | -0.89% | 0.11%
Cn1cc(-c2ccc3nnc(C(F)(F)c4ccc5ncccc5c4)n3n2)cn1 | 0.45% | 2.96% | 4.23% | 0.5% | 6.76%
CCO[C@@H](Cc1ccc(OCCn2c(C)ccc2-c2ccc(SC)cc2)cc1)C(=O)O [saroglitazar] | 1% | -0.85% | -1.26% | 0.64% | 1.31%
Cc1cc(F)c(Nc2ncnc3cc(OCc4ccccc4)ccc23)cc1O | -3.67% | -0.24% | -1.17% | -2.03% | -1.32%
CC1(C)S[C@@H]2[C@H](NC(=O)Cc3ccccc3)C(=O)N2[C@H]1C(=O)O [benzylpenicillin] | -3.59% | -1.58% | -1.25% | -1% | -2.39%
O=C(O)c1cc(=O)c2ccccc2[nH]1 [kynurenic-acid] | 3.61% | 1.12% | 2.79% | 2.98% | 1.89%
